Experimental data from PubChem BioAssay AID2314 (National Center for Advancing Translational Sciences (NCATS), 2010).
Where “and” joins values, the source holds several entries; their conditions need not be identical. Equal values may be shown once. Screen size: about 300,000 compounds; about 37,000 (12%) were called active. This is one part of a sample in which actives are shown more often than they occur. Cut-off read from the data, not from the text of the source: active = max response mostly above about 13% (no sharp cut-off); inactive = mostly below about 14%.

Assay: Cycloheximide Counterscreen for Small Molecule Inhibitors of Shiga Toxin; note: read at 38.3 µM for the half of the compounds with a filed dose; 0% is about no effect
Conditions: cell reporter, cycloheximide protein synthesis inhibition counterscreen; active compounds read high

SMILES	max response
CC(=O)Nc1ccc(CC#N)cc1	-2.61% (inactive)
Cc1nc2ccc(NC(=O)N3CCC(c4ccccc4)C3)cc2nc1C (stereo not drawn)	-1.48% (inactive)
CC[C@]1(O)CC2CN(CCc3c([nH]c4ccccc34)[C@@](C(=O)OC)(c3cc4c(cc3OC)N(C=O)[C@H]3[C@@](O)(C(=O)OC)[C@H](OC(C)=O)[C@]5(CC)C=CCN6CC[C@]43[C@@H]65)C2)C1 (stereo partly drawn)	-6.26% (inactive)
O=C(Nc1nc2cc3c(cc2s1)OCCO3)c1cccc(S(=O)(=O)N2CCOCC2)c1	-5.43% (inactive)
Cc1c(C(=O)N2CC(C)OC(C)C2)sc2nc(-c3ccccc3)cn12 (stereo not drawn)	26.8% (active)
CCCCSc1nnc(-c2ccc(NC(=O)CC)cc2)n1C	-3.61% (inactive)
Cc1c(NC(=O)CCCOc2ccccc2)cccc1[N+](=O)[O-]	6.53% (inactive)
O=C(CSc1cccc[n+]1[O-])c1ccc(-c2ccccc2)cc1	44.8% (active)
Cc1ccccc1-c1nc(CS(=O)(=O)CC(=O)NC(C)c2ccccc2)c(C)o1 (stereo not drawn)	1.09% (inactive)
CC(=O)N1c2ccc(S(=O)(=O)N3CCC(C(=O)NC4CCCC(C)C4C)CC3)cc2CC1C (stereo not drawn)	4.81% (inactive)
CCOC(=O)CSc1nnc(NC(=O)c2cccc(S(=O)(=O)N3CCCC3)c2)s1	-1.74% (inactive)
NC(=O)C1CCN(C(=O)/C(=C/c2ccco2)NC(=O)c2ccccc2)CC1	-1.45% (inactive)
COC(=O)c1c(NC(=O)C2CC(C)=C(C)CC2C(=O)O)sc2c1CCCCC2 (stereo not drawn)	-1.42% (inactive)
O=C(CCc1ccccc1)NCCc1cccs1	36.1% (active)
Cc1cc(C)nc(N2CCC(C(=O)Nc3ccc4c(c3)OCCO4)CC2)n1	11.4% (inactive)
O=C(NCc1cccc(Cl)c1)C1CCN(c2nnc(N3CCCC3=O)s2)CC1	-2.64% (inactive)
CN1C(=O)C2(OCCCO2)c2cc(Cl)ccc21	0.948% (inactive)
O=C(Cc1ccccc1)Nc1c(Cl)ccc2nsnc12	-0.56% (inactive)
COc1ccc(CCNC(=S)NC(=O)/C=C/c2ccc(C)cc2)cc1OC	9.56% (inactive)
O=C(COc1ccc2c3c(c(=O)oc2c1)CCC3)NC1CCCCC1	1.97% (inactive)

SMILES	max response
O=C(COC(=O)c1ccncc1)c1ccccc1	18.7% (active)
COc1ccc(S(=O)(=O)NCC(=O)NC2CC2)cc1OC	-2.51% (inactive)
CC(C)(C)C1CCC(C(=O)Nc2cccnc2)CC1 (stereo not drawn)	-2.39% (inactive)
COc1ccc(-n2nc3c(N4CCC(C(=O)NCc5ccccc5)CC4)nnc(C)c3c2C)cc1	-13.3% (inactive)
Cc1cccc(C(=O)Nc2ccccc2N2CCN(c3ccc(F)cc3)CC2)c1	-0.148% (inactive)
COc1ccc(C(=O)NCc2nnc(SCC(=O)NC3=NCCS3)n2C)cc1	-2.2% (inactive)
CC(=O)Nc1c2c(nn1-c1cccc(C)c1)CSC2	8.26% (inactive)
CCCCCn1c(=O)c(C(=O)NCc2ccccn2)c(O)c2ccccc21	-1.8% (inactive)
O=c1oc(-c2ccccc2NS(=O)(=O)c2ccc(Cl)cc2)nc2ccccc12	-0.333% (inactive)
O=C(CNC(=O)COc1ccccc1)NCCc1ccccn1	5.88% (inactive)
Cc1n[nH]c(C)c1S(=O)(=O)N1CCCC(C(=O)Nc2ccc(Br)cc2)C1 (stereo not drawn)	-4.38% (inactive)
COc1cc(OC)cc(C(=O)NCCCn2ccnc2)c1	-2.01% (inactive)
COc1cc(NC(=S)N2CCCC(C)C2)cc(OC)c1OC (stereo not drawn)	-2.44% (inactive)
COc1ccc(/C(N)=N/OC(=O)CCCc2ccccc2)cc1	44.3% (active)
Cc1[nH]c2ccccc2c1/C=C(/C#N)C(=O)NC(C)C	16.8% (active)
Cc1nnc(N(Cc2ccco2)C(=O)c2ccno2)s1	-2.88% (inactive)
COc1cc(NC(=O)COc2ccccc2Cl)ccc1NC(=O)C(C)C	0.487% (inactive)
NS(=O)(=O)c1ccc(NC(=O)COC(=O)c2c3c(nc4ccccc24)/C(=C\c2ccc4c(c2)OCO4)CCC3)cc1	42.8% (active)
O=c1[nH]c(/C=C\c2cccc(C(F)(F)F)c2)nc(O)c1[N+](=O)[O-]	-0.44% (inactive)
O=C(NCc1cn2ccsc2n1)Nc1ccc(Cl)cc1	1.41% (inactive)

SMILES	max response
CCc1nnc(NC(=O)CCC(=O)N2CCN(c3cc(C)ccc3C)CC2)s1	-5.72% (inactive)
Cc1ccc(CNC(=O)C2(C(F)(F)F)C/C(=C\Cc3ccccc3)CCCO2)o1 (stereo not drawn)	-3.33% (inactive) and -3.22% (inactive)
Cc1cc(C)c2nc(SCCC#N)nc(C)c2c1	1.85% (inactive)
CCn1cc(C(=O)NCc2ccc(OC)cc2OC)c(=O)c2ccc(C)nc21	-2.54% (inactive)
CC(C)OCCCNC(=O)CNC(=O)c1cccs1	-3.03% (inactive)
C=CCNC(=O)c1ccc2c3n(nc2c1)-c1ccc(C)cc1CO3	34.5% (active)
Cc1ccc2c(c1)N(C(=O)CCC(=O)N1CCc3ccccc3C1)CCO2	13.8% (inactive)
Cc1ccc(C)c(S(=O)(=O)N2CCCOC2CNC(=O)C(=O)NC2CCCCC2)c1 (stereo not drawn)	7.6% (inactive)
O=C(Nc1ccc(Br)c2cccnc12)c1ccc(Cn2cc([N+](=O)[O-])cn2)o1	-3.97% (inactive)
CC(C)CNC(=O)COC(=O)/C=C/c1ccco1	-2.86% (inactive)
Cc1cc(SCC(=O)NCCN2C(=O)CSC2=O)nc2ccccc12	0.645% (inactive)
COc1ccc(-n2ncc3c(N4CCc5ccccc54)ncnc32)cc1	49.8% (active)
CN(c1ccc2nc3ccccc3c(=O)n2n1)C1CCCCC1	-12.8% (inactive)
COc1cccc(NC(=O)c2ccccc2SC)c1	2.56% (inactive)
O=C(CNC(=O)C1COc2ccccc2O1)N/N=C/c1cc(Br)c(O)c(Br)c1 (stereo not drawn)	-2.17% (inactive)
COc1ccc(-c2ccnc(SCC(=O)N3CCOCC3)n2)cc1	2.08% (inactive)
O=C(NCCN1C(=O)S/C(=C\c2cccnc2)C1=O)c1ccc(S(=O)(=O)N2CCCC2)cc1	7.82% (inactive)
Cc1cccc(N2CCN(C(=O)c3cccc(N4C(=O)C5C6C=CC(C6)C5C4=O)c3)CC2)c1C (stereo not drawn)	-6.3% (inactive)
